For experiment [1], the target named is human Peroxisome Proliferator-activated Receptor alpha (PPARa), PPARA (gene 5465) (UniProt Q07869). Description: ATG_PPARa_TRANS: Attagene TRANS-FACTORIAL HepG2 Assay for human Peroxisome Proliferator-activated Receptor alpha (PPARa) (AID 2283001). The method in brief:
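Transfected HepG2 cells treated with test chemical for 24 h. RNA isolated, reverse-transcribed with oligo(dT), PCR-amplified, FAM-labelled and HpaI-digested. Fragments sized by capillary electrophoresis; gain-of-signal fit relative to DMSO.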

Experiment [2] addresses Nuclear receptor subfamily 1 group I member 2 (Homo sapiens) (UniProt O75469). Description: ATG_PXR_TRANS: Attagene TRANS-FACTORIAL HepG2 Assay for human Pregnane X Receptor (PXR) (AID 2283008). In outline:
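Multiplexed TRANS reporter panel in HepG2; this component tracks PXR-Gal4-driven reporter mRNA after 24 h dosing, measured by RT-PCR with capillary electrophoresis fluorescence, fitted against DMSO.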

For experiment [3], the target named is human Retinoic Acid Receptor gamma (RARg), RARG (gene 5916) (UniProt P13631). Put plainly: ATG_RARg_TRANS: Attagene TRANS-FACTORIAL HepG2 Assay for human Retinoic Acid Receptor gamma (RARg) (AID 2283009). In outline: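 Gain-of-signal relative to DMSO is reported from fluorescent capillary electrophoresis of RT-PCR reporter products. These came from HepG2 cells expressing transfected RARg-GAL4 chimeras with UAS reporters, harvested 24 h after dosing.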

Experiment [4] has as its target human RAR-related Orphan Receptor beta (RORb), RORB (gene 6096) (UniProt Q92753). Put plainly: ATG_RORb_TRANS: Attagene TRANS-FACTORIAL HepG2 Assay for human RAR-related Orphan Receptor beta (RORb) (AID 2283010). The method in brief: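 Multiplexed transcription-factor reporter assay: HepG2 cells transiently carrying NR-Gal4/GAL4-UAS constructs, 24 h treatment, mRNA quantified by RT-PCR plus capillary electrophoresis fluorescence; activity scored as induction over DMSO.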

Experiment [5] has as its target human RAR-related Orphan Receptor gamma (RORg), RORC (gene 6097) (UniProt P51449). Description: ATG_RORg_TRANS: Attagene TRANS-FACTORIAL HepG2 Assay for human RAR-related Orphan Receptor gamma (RORg) (AID 2283011). In outline: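 HepG2 cells transiently transfected with GAL4-UAS reporter units and chimeric RORg-Gal4 construct; after 24 h chemical exposure, reporter mRNA measured by RT-PCR with fluorescent capillary electrophoresis, gain of signal fitted against DMSO.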

Experiment [6] has as its target Retinoic acid receptor RXR-alpha (Homo sapiens) (UniProt P19793). Put plainly: ATG_RXRa_TRANS: Attagene TRANS-FACTORIAL HepG2 Assay for human Retinoid X Receptor alpha (RXRa) (AID 2283012). The method in brief:
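Chimeric NR-GAL4 trans-activation in HepG2, 24 h treatment; reporter transcripts quantified by fluorescence on capillary electrophoresis, analysed for upward change from DMSO.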

In experiment [7] the target is human Thyroid Receptor alpha (THRa1), THRA (gene 7067) (UniProt P10827). Description: ATG_THRa1_TRANS: Attagene TRANS-FACTORIAL HepG2 Assay for human Thyroid Receptor alpha (THRa1) (AID 2283014). In outline: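 HepG2 cells transiently transfected with chimeric NR-Gal4 and GAL4-UAS reporter units, dosed 24 h. Reporter mRNA quantified by RT-PCR, fluorescent labeling, HpaI digestion and capillary electrophoresis; gain-of-signal fit versus DMSO.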

The target of experiment [8] is human Peroxisome Proliferator-activated Receptor delta (PPARd), PPARD (gene 5467) (UniProt Q03181). Description: ATG_PPARd_TRANS: Attagene TRANS-FACTORIAL HepG2 Assay for human Peroxisome Proliferator-activated Receptor delta (PPARd) (AID 2283002). In outline: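 Read-out is induced reporter mRNA, quantified by RT-PCR with fluorescent labelling and capillary electrophoresis after 24 h dosing. Cells are HepG2 transiently carrying multiple GAL4-UAS reporter units driven by exogenous NR-GAL4 chimeras; DMSO serves as baseline.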

The target of experiment [9] is Peroxisome proliferator-activated receptor gamma (Homo sapiens) (UniProt P37231). Put plainly: ATG_PPARg_TRANS: Attagene TRANS-FACTORIAL HepG2 Assay for human Peroxisome Proliferator-activated Receptor-gamma (PPARg) (AID 2283007). In outline:
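Chimeric NR-Gal4 transactivation is measured in transiently transfected HepG2 cells by reporter mRNA induction at 24 h. Detection uses RT-PCR with fluorescent labelling and capillary electrophoresis; DMSO defines baseline.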

Experiment [10] deals with human Retinoid X Receptor beta (RXRb), RXRB (gene 6257) (UniProt P28702). Put plainly: ATG_RXRb_TRANS: Attagene TRANS-FACTORIAL HepG2 Assay for human Retinoid X Receptor beta (RXRb) (AID 2283013). In outline:
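After a 24 h incubation with test chemical, transfected HepG2 cells carrying NR-Gal4 fusions and GAL4-UAS reporter transcription units yield RNA whose reporter cDNA is FAM-labelled, HpaI-cut and sized by capillary electrophoresis; increases over DMSO are scored.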

The target in experiment [11] is Retinoic acid receptor alpha (Homo sapiens) (UniProt P10276). Put plainly: ATG_RARa_TRANS: Attagene TRANS-FACTORIAL HepG2 Assay for human Retinoic Acid Receptor alpha (RARa) (AID 2283005). The method in brief: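 Reporter transcripts, measured by RT-PCR with fluorescent labeling and capillary electrophoresis after 24 h dosing, reflect activity of an exogenous human RARa–GAL4 fusion in transiently transfected HepG2. Fitted for increase relative to DMSO.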

Records with an inconclusive call do not appear. Activity calls are given as the source filed them. Rule for the calls: active = hit-call score of the fitted dose curve at least 0.9, where 1 is the maximum; inconclusive = response in the unintended direction; inactive = score below 0.9.

Chain of Peroxisome proliferator-activated receptor gamma (Homo sapiens) (P37231 whole entry, looked up, the tested form may be a part): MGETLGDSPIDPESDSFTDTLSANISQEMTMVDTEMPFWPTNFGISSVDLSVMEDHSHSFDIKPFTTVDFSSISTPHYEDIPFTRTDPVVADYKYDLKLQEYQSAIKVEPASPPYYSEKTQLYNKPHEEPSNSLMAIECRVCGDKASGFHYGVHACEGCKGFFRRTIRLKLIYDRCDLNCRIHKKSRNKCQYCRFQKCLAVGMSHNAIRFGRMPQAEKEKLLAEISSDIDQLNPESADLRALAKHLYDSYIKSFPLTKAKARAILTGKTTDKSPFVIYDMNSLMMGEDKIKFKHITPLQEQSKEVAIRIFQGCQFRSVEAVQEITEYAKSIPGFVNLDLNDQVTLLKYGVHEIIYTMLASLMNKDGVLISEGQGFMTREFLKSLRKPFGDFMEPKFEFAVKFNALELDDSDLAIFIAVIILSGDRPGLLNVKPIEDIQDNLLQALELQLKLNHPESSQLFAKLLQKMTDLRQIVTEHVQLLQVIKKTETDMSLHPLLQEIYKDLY
Chain of Retinoic acid receptor RXR-alpha (Homo sapiens) (P19793 whole entry, looked up, the tested form may be a part): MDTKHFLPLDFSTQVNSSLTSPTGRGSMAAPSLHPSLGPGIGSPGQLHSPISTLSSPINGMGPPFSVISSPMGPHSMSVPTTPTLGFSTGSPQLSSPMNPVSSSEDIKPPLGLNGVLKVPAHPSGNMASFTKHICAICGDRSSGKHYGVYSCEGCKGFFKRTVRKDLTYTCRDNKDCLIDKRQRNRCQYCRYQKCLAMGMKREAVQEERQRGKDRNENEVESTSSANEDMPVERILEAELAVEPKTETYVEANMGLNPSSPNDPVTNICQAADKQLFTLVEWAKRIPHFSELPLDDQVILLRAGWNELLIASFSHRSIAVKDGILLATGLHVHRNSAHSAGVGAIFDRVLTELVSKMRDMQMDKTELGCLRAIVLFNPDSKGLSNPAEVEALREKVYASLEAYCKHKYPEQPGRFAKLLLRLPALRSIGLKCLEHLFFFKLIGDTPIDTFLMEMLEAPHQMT
Chain of human Thyroid Receptor alpha (THRa1), THRA (gene 7067) (P10827 whole entry, looked up, the tested form may be a part): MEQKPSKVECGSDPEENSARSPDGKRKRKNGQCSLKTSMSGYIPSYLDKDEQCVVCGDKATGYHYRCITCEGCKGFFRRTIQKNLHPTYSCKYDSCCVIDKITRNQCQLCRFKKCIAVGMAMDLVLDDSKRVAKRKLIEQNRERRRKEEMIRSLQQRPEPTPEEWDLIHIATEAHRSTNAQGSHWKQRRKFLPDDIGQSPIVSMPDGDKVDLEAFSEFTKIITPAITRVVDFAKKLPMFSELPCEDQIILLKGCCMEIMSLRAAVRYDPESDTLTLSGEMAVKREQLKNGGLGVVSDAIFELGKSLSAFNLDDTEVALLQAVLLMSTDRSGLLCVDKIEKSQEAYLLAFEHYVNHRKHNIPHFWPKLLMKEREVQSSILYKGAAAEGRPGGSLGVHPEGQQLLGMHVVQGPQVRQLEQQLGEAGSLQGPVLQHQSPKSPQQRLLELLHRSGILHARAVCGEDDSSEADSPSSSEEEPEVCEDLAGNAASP
Chain of Nuclear receptor subfamily 1 group I member 2 (Homo sapiens) (O75469 whole entry, looked up, the tested form may be a part): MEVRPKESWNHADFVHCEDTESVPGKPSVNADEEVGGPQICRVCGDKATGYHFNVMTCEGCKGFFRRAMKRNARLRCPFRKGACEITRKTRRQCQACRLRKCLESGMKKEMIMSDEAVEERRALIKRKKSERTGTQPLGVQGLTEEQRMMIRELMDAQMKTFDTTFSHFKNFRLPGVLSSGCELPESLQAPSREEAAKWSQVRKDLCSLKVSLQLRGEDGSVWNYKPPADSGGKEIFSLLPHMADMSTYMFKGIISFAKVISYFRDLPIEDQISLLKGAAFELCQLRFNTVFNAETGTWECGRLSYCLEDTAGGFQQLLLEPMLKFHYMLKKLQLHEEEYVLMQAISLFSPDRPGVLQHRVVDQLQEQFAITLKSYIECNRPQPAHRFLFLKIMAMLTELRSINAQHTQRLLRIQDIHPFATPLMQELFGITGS
Chain of human Retinoid X Receptor beta (RXRb), RXRB (gene 6257) (P28702 whole entry, looked up, the tested form may be a part): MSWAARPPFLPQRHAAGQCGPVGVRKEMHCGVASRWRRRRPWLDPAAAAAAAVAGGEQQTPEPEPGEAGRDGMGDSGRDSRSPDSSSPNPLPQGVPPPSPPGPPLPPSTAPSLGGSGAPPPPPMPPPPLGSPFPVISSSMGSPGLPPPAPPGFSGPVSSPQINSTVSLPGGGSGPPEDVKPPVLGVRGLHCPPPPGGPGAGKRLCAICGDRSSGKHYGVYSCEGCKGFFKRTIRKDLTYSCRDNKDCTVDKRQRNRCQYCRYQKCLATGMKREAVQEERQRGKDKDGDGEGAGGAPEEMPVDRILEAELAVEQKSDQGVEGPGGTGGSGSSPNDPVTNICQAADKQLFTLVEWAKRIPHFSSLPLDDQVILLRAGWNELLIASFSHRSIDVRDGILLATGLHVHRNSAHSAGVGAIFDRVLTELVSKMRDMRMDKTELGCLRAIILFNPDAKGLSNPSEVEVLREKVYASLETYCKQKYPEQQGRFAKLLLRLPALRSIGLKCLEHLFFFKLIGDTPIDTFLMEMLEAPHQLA
Chain of human Peroxisome Proliferator-activated Receptor delta (PPARd), PPARD (gene 5467) (Q03181 whole entry, looked up, the tested form may be a part): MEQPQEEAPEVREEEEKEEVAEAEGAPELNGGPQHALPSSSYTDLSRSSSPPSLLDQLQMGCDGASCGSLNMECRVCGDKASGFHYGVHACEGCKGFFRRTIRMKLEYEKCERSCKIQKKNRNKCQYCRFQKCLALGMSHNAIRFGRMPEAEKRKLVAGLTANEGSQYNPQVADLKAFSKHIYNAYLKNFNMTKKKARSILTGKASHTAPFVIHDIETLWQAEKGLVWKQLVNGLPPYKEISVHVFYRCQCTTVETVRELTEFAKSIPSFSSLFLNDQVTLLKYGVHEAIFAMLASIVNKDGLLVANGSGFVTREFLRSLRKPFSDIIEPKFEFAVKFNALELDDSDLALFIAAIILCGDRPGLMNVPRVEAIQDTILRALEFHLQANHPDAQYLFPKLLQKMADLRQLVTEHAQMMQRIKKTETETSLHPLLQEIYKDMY
Chain of human RAR-related Orphan Receptor gamma (RORg), RORC (gene 6097) (P51449 whole entry, looked up, the tested form may be a part): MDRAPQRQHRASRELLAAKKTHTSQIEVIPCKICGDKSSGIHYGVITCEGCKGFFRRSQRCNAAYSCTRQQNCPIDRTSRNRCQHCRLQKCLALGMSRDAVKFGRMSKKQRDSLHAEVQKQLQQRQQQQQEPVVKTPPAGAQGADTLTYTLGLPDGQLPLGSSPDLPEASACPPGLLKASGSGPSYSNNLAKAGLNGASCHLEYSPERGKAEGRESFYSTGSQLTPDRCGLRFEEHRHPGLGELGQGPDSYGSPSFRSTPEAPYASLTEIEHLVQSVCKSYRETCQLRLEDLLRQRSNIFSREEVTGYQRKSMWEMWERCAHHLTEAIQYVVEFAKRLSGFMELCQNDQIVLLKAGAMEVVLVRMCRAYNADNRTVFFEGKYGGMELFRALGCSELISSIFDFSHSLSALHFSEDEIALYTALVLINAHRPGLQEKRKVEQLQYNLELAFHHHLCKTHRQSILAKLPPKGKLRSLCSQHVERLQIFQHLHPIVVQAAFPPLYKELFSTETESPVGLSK
Chain of human Retinoic Acid Receptor gamma (RARg), RARG (gene 5916) (P13631 whole entry, looked up, the tested form may be a part): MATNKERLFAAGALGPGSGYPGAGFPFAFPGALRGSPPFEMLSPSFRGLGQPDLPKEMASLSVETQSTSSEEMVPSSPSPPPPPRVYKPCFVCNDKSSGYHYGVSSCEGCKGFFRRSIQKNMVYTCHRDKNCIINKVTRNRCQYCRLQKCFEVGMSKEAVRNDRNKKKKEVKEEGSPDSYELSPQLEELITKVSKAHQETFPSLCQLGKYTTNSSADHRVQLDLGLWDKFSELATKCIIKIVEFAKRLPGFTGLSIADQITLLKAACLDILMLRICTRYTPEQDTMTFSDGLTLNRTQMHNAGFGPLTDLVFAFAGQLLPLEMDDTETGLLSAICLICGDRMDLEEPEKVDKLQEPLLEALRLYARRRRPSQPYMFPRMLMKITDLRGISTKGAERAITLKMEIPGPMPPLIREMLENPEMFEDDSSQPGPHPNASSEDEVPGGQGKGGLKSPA
Chain of human RAR-related Orphan Receptor beta (RORb), RORB (gene 6096) (Q92753 whole entry, looked up, the tested form may be a part): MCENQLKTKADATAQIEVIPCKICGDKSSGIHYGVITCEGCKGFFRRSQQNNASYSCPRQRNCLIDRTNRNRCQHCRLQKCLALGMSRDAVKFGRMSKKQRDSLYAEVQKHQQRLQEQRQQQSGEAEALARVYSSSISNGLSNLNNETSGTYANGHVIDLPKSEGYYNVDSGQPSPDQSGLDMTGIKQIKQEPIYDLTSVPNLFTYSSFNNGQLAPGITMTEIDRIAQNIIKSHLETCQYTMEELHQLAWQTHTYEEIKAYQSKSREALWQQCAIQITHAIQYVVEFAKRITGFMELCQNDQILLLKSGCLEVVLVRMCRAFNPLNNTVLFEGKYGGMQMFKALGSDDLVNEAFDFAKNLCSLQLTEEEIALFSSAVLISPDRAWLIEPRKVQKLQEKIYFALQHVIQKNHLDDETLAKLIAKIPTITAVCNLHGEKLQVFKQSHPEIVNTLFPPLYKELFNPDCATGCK
Chain of human Peroxisome Proliferator-activated Receptor alpha (PPARa), PPARA (gene 5465) (Q07869 whole entry, looked up, the tested form may be a part): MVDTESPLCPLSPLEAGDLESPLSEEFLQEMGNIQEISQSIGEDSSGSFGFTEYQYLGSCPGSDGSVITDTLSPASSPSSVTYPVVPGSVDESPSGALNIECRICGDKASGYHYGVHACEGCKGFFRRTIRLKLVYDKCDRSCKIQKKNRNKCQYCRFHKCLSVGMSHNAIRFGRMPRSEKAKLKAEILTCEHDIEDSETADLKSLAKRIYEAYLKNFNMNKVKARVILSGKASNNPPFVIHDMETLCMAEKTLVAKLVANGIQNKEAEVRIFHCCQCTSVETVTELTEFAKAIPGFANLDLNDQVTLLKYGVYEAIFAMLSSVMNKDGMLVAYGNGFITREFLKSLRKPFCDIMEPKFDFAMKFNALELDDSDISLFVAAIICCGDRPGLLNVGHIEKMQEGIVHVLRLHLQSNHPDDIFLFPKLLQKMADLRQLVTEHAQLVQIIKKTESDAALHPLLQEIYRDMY

As to `O=C(O)CS`, the outcome in [1], in [2], in experiment [3] and in experiment [4] was inactive.
As to `C=C(C)C(=O)OCCC[Si](OC)(OC)OC`, the outcome in experiment [1], in experiment [2], in experiment [4], in experiment [5], in [6] and in [7] was inactive.
By AC50 is commonly meant the concentration giving half of the maximal activity seen. Take `Cc1cc(O)c(C)c(C)c1O`: the compound was called inactive in experiment [8], in experiment [4], in [5], in experiment [6] and in [10]. Moreover, the AC50 in [9] was 32.4 µM (active); in experiment [2] it was 22 µM (active).
Take `COc1ccccc1O`: the call in [8], in experiment [9], in [2], in experiment [4], in [5] and in [7] was inactive.
On to `Cc1cccc(O)c1`, for which the outcome in experiment [8], in experiment [9], in experiment [2], in experiment [4] and in experiment [5] was inactive.
On to `[Cl][Dy]([Cl])[Cl]`, for which the outcome in [1], in [2], in experiment [6], in experiment [10] and in experiment [7] was inactive.
As to `CCCC[N+](C)(CCCC)CCCC`, the compound was classed as inactive in experiment [1], in experiment [4], in [5], in [6] and in [10].
As for `CCCCCCCCOS(=O)(=O)O`, the compound was called inactive in experiment [1], in experiment [5] and in experiment [6]. Moreover, the half-maximal activity concentration (AC50) in [9] was 47.6 µM (active); in experiment [10], 100 µM (active).
With `CCCCCCCC(=O)N(C)C`, the compound was called inactive in experiment [8], in experiment [9], in experiment [2], in [3], in [6] and in experiment [7].
Take `CCCCCC1CCC(=O)O1` (stereo not given): the call in experiment [1], in experiment [2], in [6] and in [10] was inactive.
In the case of `CC1=CCC(C(C)(C)O)CC1` (stereo not given), the compound was classed as inactive in [1], in [2], in [4] and in [7].
For the compound `CC(O)CNCC(C)O` (stereo not given), the outcome in [8], in experiment [9], in experiment [2], in [4], in experiment [5] and in experiment [6] was inactive. Further, the compound was called inactive in experiment [10].
As to `C1=COCCC1`, the call in experiment [1], in [2], in [4], in [5] and in [10] was inactive.
With `C=C1CC[C@H]2O[C@]2(C)CC[C@@H]2[C@@H]1CC2(C)C`, the result in experiment [8], in experiment [9], in [2], in [4], in experiment [6] and in experiment [7] was inactive. The AC50 in experiment [10] was 100 µM (active).
For the compound `OC[C@H]1O[C@@H](O[C@H]2[C@H](O)[C@@H](O)[C@H](O)O[C@@H]2CO)[C@H](O)[C@@H](O)[C@H]1O`, the result in experiment [8], in experiment [9], in experiment [2], in [4], in experiment [6] and in [10] was inactive. In addition, the call in [7] was inactive.
As to `NCCN1CCNCC1`, the outcome in experiment [8], in [9], in experiment [2], in experiment [3], in experiment [4] and in experiment [5] was inactive. Moreover, the AC50 in experiment [10] was 25.3 µM (active).
Take `CC(=O)c1ccc(O)cc1`: the compound was classed as inactive in [8], in experiment [9], in [2], in experiment [4], in [5] and in experiment [6]. Also, the compound was classed as inactive in experiment [10] and in [7].
As for `CC(=O)CC(=O)N(C)C`, the outcome in [1], in experiment [2], in experiment [4], in experiment [5], in experiment [6] and in experiment [7] was inactive.
In the case of `CC1COC(=O)O1` (stereo not given), the compound was classed as inactive in [1], in [9] and in experiment [7].
Consider `CC(C)(O)CCc1ccccc1`, for which the result in [8], in experiment [9], in experiment [2], in experiment [4], in experiment [5] and in experiment [10] was inactive.
In the case of `Cc1cc(N)n(-c2ccccc2)n1`, the result in experiment [8], in experiment [9], in experiment [2], in experiment [4], in [5] and in [10] was inactive. Besides, in experiment [7], the call was inactive.
As for `CCCCOCCOC(=O)c1ccccc1C(=O)OCCOCCCC`, the result in experiment [8], in [3], in [6], in experiment [10] and in [7] was inactive. The figures for the AC50 in experiment [9] and in experiment [2] were 27.5 µM (active) and 7.61 µM (active), respectively.
For `[Cu+]`, the compound was called inactive in experiment [8], in experiment [11], in experiment [9], in experiment [2], in experiment [3] and in [4]. The outcome in experiment [5], in experiment [6] and in [7] was inactive.
For `NC(=O)c1cnccn1`, the result in [1], in [2], in experiment [6] and in experiment [10] was inactive.
As to `CC/C=C\CCOC(=O)C(C)C`, the compound was called inactive in [8], in experiment [11], in [9], in [4], in experiment [10] and in [7].
`CC1(C)CC(=O)CC(C)(C)N1`: the outcome in [8], in [9], in experiment [2] and in [5] was inactive.

Source of the values: PubChem BioAssay (EPA / NIEHS).
